Test results published in PubChem BioAssay (NCI).
Where “and” joins values, the source holds several entries; their conditions need not be identical. Equal entries are not always repeated. This is part of a sample that, as a whole, favours compounds with a hit. Of some 83,000 tested, about 20% had one in any assay.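 Plates (96-well) were seeded with cells, treated with compound at one concentration, and incubated for 48 hours before percent growth was determined.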 Calls of active or inactive are those of the source. The calls were made as follows: active = growth percent below 10; inactive = the rest.

Key:
Assay in all cases: NCI-60 one-dose screen, 48 h (100 = growth as untreated, 0 = no growth, -100 = all killed)
Details in all cases: 10 µM unless noted
NCI-H23 lung = test system: NCI-H23 lung
NCI-H226 lung = test system: NCI-H226 lung
NCI-H322M lung = test system: NCI-H322M lung
HOP-62 NSCLC = test system: HOP-62 NSCLC
NCI-H460 lung = test system: NCI-H460 lung
HOP-92 NSCLC = test system: HOP-92 NSCLC
NCI-H522 lung = test system: NCI-H522 lung
A549/ATCC NSCLC = test system: A549/ATCC NSCLC
786-0 renal = test system: 786-0 renal
COLO 205 colon = test system: COLO 205 colon
DU-145 prostate = test system: DU-145 prostate
K-562 leukemia = test system: K-562 leukemia
MALME-3M melanoma = test system: MALME-3M melanoma
MDA-MB-231 breast = test system: MDA-MB-231 breast
RXF 393 renal = test system: RXF 393 renal
SF-268 CNS = test system: SF-268 CNS
SF-295 CNS = test system: SF-295 CNS
SF-539 CNS = test system: SF-539 CNS
UACC-257 melanoma = test system: UACC-257 melanoma
M14 melanoma = test system: M14 melanoma

Compound	growth (NCI-H23 lung)	growth (NCI-H226 lung)	growth (NCI-H322M lung)	growth (HOP-62 NSCLC)	growth (NCI-H460 lung)	growth (HOP-92 NSCLC)	growth (NCI-H522 lung)	growth (A549/ATCC NSCLC)	growth (786-0 renal)	growth (COLO 205 colon)	growth (DU-145 prostate)	growth (K-562 leukemia)	growth (MALME-3M melanoma)	growth (MDA-MB-231 breast)	growth (RXF 393 renal)	growth (SF-268 CNS)	growth (SF-295 CNS)	growth (SF-539 CNS)	growth (UACC-257 melanoma)	growth (M14 melanoma)
CC1CCCC(=O)O1 (stereo not given)	104% (inactive) and 97.1% (inactive)	93.3% (inactive) and 101% (inactive)	106% (inactive)	94.3% (inactive) and 96.5% (inactive)	104% (inactive) and 112% (inactive)	91.8% (inactive)	86.3% (inactive) and 104% (inactive)	108% (inactive) and 97.9% (inactive)	92.6% (inactive) and 93.3% (inactive)	107% (inactive) and 122% (inactive)	106% (inactive) and 107% (inactive)	104% (inactive) and 108% (inactive)	104% (inactive)	103% (inactive) and 111% (inactive)	101% (inactive) and 112% (inactive)	102% (inactive) and 111% (inactive)	99.5% (inactive) and 102% (inactive)	100% (inactive) and 94.7% (inactive)	104% (inactive) and 98.9% (inactive)	101% (inactive) and 105% (inactive)
O=C(CCl)c1ccc2c(c1)Nc1ccccc1S2	90.7% (inactive) and 94.2% (inactive)	89.4% (inactive) and 91.2% (inactive)	102% (inactive) and 92.7% (inactive)	97.6% (inactive) and 99.8% (inactive)	110% (inactive) and 105% (inactive)	101% (inactive)	66.1% (inactive) and -35.2% (active)	100% (inactive) and 106% (inactive)	63.6% (inactive) and 79.1% (inactive)	110% (inactive) and 86.7% (inactive)	104% (inactive)	29.5% (inactive) and 30.3% (inactive)	91.5% (inactive)	97.7% (inactive) and 89.5% (inactive)	103% (inactive)	104% (inactive) and 98.5% (inactive)	94.8% (inactive) and 96.3% (inactive)	91.7% (inactive) and 84.5% (inactive)	102% (inactive) and 96.8% (inactive)	91.6% (inactive) and 91.5% (inactive)
Cn1cnc([N+](=O)[O-])c1Sc1ncnc2nc[nH]c12	72.9% (inactive) and 79.9% (inactive)	51.2% (inactive) and 72.4% (inactive)	55.1% (inactive) and 47.5% (inactive)	37.2% (inactive) and 20.8% (inactive)	70.4% (inactive) and 69% (inactive)	60.7% (inactive) and 61.4% (inactive)	65.1% (inactive) and 85.9% (inactive)	82% (inactive) and 107% (inactive)	36.2% (inactive)	94.5% (inactive) and 112% (inactive)	44.5% (inactive)	20.4% (inactive) and 23.6% (inactive)	75.5% (inactive) and 93.8% (inactive)	31.3% (inactive) and 57.8% (inactive)	79.5% (inactive) and 94.4% (inactive)	69.1% (inactive) and 49.2% (inactive)	33.5% (inactive) and 31.1% (inactive)	37.8% (inactive) and 33.3% (inactive)	73.4% (inactive) and 98.4% (inactive)	30.3% (inactive) and 21.4% (inactive)
O[C@H](c1cc(C(F)(F)F)nc2c(C(F)(F)F)cccc12)[C@@H]1CCCCN1	79.2% (inactive) and 77.8% (inactive)	93.5% (inactive) and 58.9% (inactive)	68.6% (inactive) and 52% (inactive)	71.3% (inactive) and 74.6% (inactive)	27.7% (inactive) and 23.6% (inactive)	9.97% (active) and -8.33% (active)	58.4% (inactive) and 22.8% (inactive)	56.9% (inactive) and 67.1% (inactive)	42.4% (inactive) and 56.6% (inactive)	62.3% (inactive) and 60.5% (inactive)	67% (inactive) and 70.2% (inactive)	8.6% (active) and 11.9% (inactive)	89.6% (inactive) and 82.2% (inactive)	15.1% (inactive) and 17.7% (inactive)	44% (inactive) and 43.3% (inactive)	57.9% (inactive) and 56.6% (inactive)	93.6% (inactive)	81.1% (inactive) and 75.6% (inactive)	58.1% (inactive) and 75.4% (inactive)	67.2% (inactive) and 71.8% (inactive)
CC(C)Cc1ccc(C(C)C(=O)NCc2ccc(Cn3c(=O)sn(CCCI)c3=O)cc2)cc1 (stereo not given)	92% (inactive) and -78.3% (active)	83.8% (inactive) and 4.03% (active)	98.2% (inactive) and 59.4% (inactive)	-56.2% (active)	99.6% (inactive) and 3.28% (active)	73.6% (inactive) and -67.5% (active)	69% (inactive) and -55.6% (active)	95.4% (inactive) and -54.7% (active)	94.3% (inactive) and -88.9% (active)	-62.4% (active)	94% (inactive) and -88.2% (active)	3.55% (active)	92.4% (inactive) and -74.4% (active)	92.1% (inactive) and -62% (active)	-94.8% (active)	91% (inactive) and -64.5% (active)	96.1% (inactive) and 35.9% (inactive)	88.7% (inactive) and -96.6% (active)	77.8% (inactive) and -19.9% (active)	88.8% (inactive) and -66.9% (active)
COc1ccc2cc3[n+](cc2c1OC)CCc1cc2c(cc1-3)OCO2	43.4% (inactive) and 50.4% (inactive)	73.8% (inactive) and 79.5% (inactive)	96% (inactive) and 99.4% (inactive)	43.9% (inactive) and 85.4% (inactive)	75.9% (inactive) and 88.9% (inactive)	76.1% (inactive) and 20.6% (inactive)	68.7% (inactive) and 53% (inactive)	75.1% (inactive) and 59.4% (inactive)	73.5% (inactive) and 66.9% (inactive)	59.5% (inactive) and 68.4% (inactive)	92.5% (inactive) and 78.4% (inactive)	41.1% (inactive) and 40% (inactive)	31.6% (inactive) and 42% (inactive)	81.7% (inactive) and 87.5% (inactive)	89.1% (inactive) and 60.9% (inactive)	42.9% (inactive) and 40.7% (inactive)	19.3% (inactive) and 45.1% (inactive)	68.6% (inactive) and 82.9% (inactive)	48.1% (inactive) and 88.5% (inactive)	83.2% (inactive) and 110% (inactive)
CN1CCN(C2CCN(C(=O)Nc3cc(Oc4ccc(NC(=O)C5(C(=O)Nc6ccc(F)cc6)CC5)c(F)c4)ccn3)CC2)CC1	-44.6% (active) and 73.4% (inactive)	-4.95% (active) and 76.4% (inactive)	-27.6% (active) and 94% (inactive)	-68.7% (active) and 110% (inactive)	-50.4% (active) and 77.2% (inactive)	-43.2% (active) and 68.1% (inactive)	-66.2% (active) and 80.8% (inactive)	-13.9% (active) and 90.3% (inactive)	-72.9% (active) and 110% (inactive)	-78.3% (active) and 85.6% (inactive)	8.48% (active) and 69.1% (inactive)	0.176% (active) and 37.1% (inactive)	-86.6% (active) and 60.2% (inactive)	-65.7% (active) and 68.3% (inactive)	-91.7% (active) and 86.4% (inactive)	-22.5% (active) and 90.8% (inactive)	-87.8% (active) and 50.8% (inactive)	-96.4% (active) and 58.7% (inactive)	-91.6% (active) and 95.8% (inactive)	-77.3% (active) and 57% (inactive)
S=C(S)N1CCCC1	108% (inactive) and 102% (inactive)	108% (inactive) and 111% (inactive)	107% (inactive) and 97.7% (inactive)	124% (inactive) and 100% (inactive)	62.2% (inactive)	91.9% (inactive) and 88% (inactive)	8.09% (active) and -11.7% (active)	70.6% (inactive) and 58.4% (inactive)	103% (inactive) and 106% (inactive)	60.7% (inactive) and 49.9% (inactive)	105% (inactive) and 128% (inactive)	39.6% (inactive) and 76.5% (inactive)	96.1% (inactive) and 99.7% (inactive)	92.3% (inactive) and 125% (inactive)	112% (inactive) and 125% (inactive)	97% (inactive) and 116% (inactive)	112% (inactive) and 103% (inactive)	110% (inactive) and 128% (inactive)	96.5% (inactive) and 92.6% (inactive)	93.8% (inactive) and 101% (inactive)
